Experimental data published in PubChem BioAssay AID1159580 (chemical genetic matrix, 2015).
Screen size: about 5,500 compounds; about 2,000 (36%) were called active. Not shown: some 18% with an inconclusive outcome. No stated cut-off is given here; in the data, active means normalized growth mostly below about 0.91 (no sharp cut-off); inconclusive means no clear call, values can overlap the other calls; inactive means mostly above about 0.92. The list shows a part of the results.

Test: chemical genetic growth profiling, strain panel (AID 1159580);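 further: tested at 20 µM; growth read once vehicle control cultures reached saturation at 30 °C; 1 = growth at the plate median or of vehicle wells; lower values mean less growth of the strain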
Conditions: growth OD

Measured: normalized growth

Oc1cc(O)c2c(c1)O[C@H](c1ccc(O)c(O)c1)[C@H](O)C2
inactive: S. cerevisiae deletion strains, locus YJR043C, strain POL32, hits give low values 1.07 | S. cerevisiae deletion strains, locus YJR066W, strain TOR1, hits give low values 0.94 | S. cerevisiae deletion strains, locus YKL009W, strain mrt4, hits give low values 0.972 | S. cerevisiae deletion strains, locus YKL068W, hits give low values 0.979 | S. cerevisiae deletion strains, locus YKL085W, strain MDH1 (second series), hits give low values 0.981 | S. cerevisiae deletion strains, locus YKL085W, strain MDH1, hits give low values 0.981 | S. cerevisiae deletion strains, locus YKL160W, strain elf1, hits give low values 1 | S. cerevisiae deletion strains, locus YKR001C, strain vps1, hits give low values 1 | S. cerevisiae deletion strains, locus YKR026C, strain gcn3, hits give low values 1 | S. cerevisiae deletion strains, locus YKR091W, strain srl3, hits give low values 0.999 | S. cerevisiae deletion strains, locus YLL001W, strain dnm1, hits give low values 0.994 | S. cerevisiae deletion strains, locus YLL026W, hits give low values 1.01 | S. cerevisiae deletion strains, locus YLL041C, strain sdh2, hits give low values 1.01 | S. cerevisiae deletion strains, locus YLR027C, strain aat2, hits give low values 0.996 | S. cerevisiae deletion strains, locus YLR039C, strain RIC1, hits give low values 1.08 | S. cerevisiae deletion strains, locus YLR058C, strain SHM2, hits give low values 1.01 | S. cerevisiae deletion strains, locus YLR102C, strain apc9, hits give low values 0.982 | S. cerevisiae deletion strains, locus YLR113W, strain HOG1, hits give low values 1.02 | S. cerevisiae deletion strains, locus YLR221C, strain rsa3, hits give low values 1.04 | S. cerevisiae deletion strains, locus YLR258W, strain gsy2, hits give low values 1.01 | S. cerevisiae deletion strains, locus YLR262C, strain YPT6 (second series), hits give low values 0.997 | S. cerevisiae deletion strains, locus YLR262C, strain YPT6, hits give low values 1.06 | S. cerevisiae deletion strains, locus YLR268W, strain sec22, hits give low values 0.979 | S. cerevisiae deletion strains, locus YLR320W, strain mms22, hits give low values 1.05 | S. cerevisiae deletion strains, locus YLR330W, strain CHS5, hits give low values 1.01 | S. cerevisiae deletion strains, locus YLR342W, strain FKS1 (second series), hits give low values 1.04 | S. cerevisiae deletion strains, locus YLR342W, strain FKS1, hits give low values 1.01 | S. cerevisiae deletion strains, locus YLR357W, strain rsc2, hits give low values 0.992 | S. cerevisiae deletion strains, locus YLR370C, strain arc18, hits give low values 1.01 | S. cerevisiae deletion strains, locus YLR371W, strain rom2, hits give low values 0.975 | S. cerevisiae deletion strains, locus YLR384C, strain iki3, hits give low values 0.995 | S. cerevisiae deletion strains, locus YLR418C, strain cdc73, hits give low values 1.03 | S. cerevisiae deletion strains, locus YML016C, strain PPZ1, hits give low values 0.992 | S. cerevisiae deletion strains, locus YML032C, strain rad52, hits give low values 1.01 | S. cerevisiae deletion strains, locus YML120C, strain ndi1, hits give low values 0.996 | S. cerevisiae deletion strains, locus YML124C, strain tub3, hits give low values 0.992 | S. cerevisiae deletion strains, locus YMR058W, strain fet3, hits give low values 1.02 | S. cerevisiae deletion strains, locus YMR078C, strain ctf18, hits give low values 0.977 | S. cerevisiae deletion strains, locus YMR125W, strain sto1, hits give low values 1 | S. cerevisiae deletion strains, locus YMR129W, hits give low values 1 | S. cerevisiae deletion strains, locus YMR205C, strain PFK2, hits give low values 1.03 | S. cerevisiae deletion strains, locus YMR223W, strain ubp8, hits give low values 1 | S. cerevisiae deletion strains, locus YMR231W, strain pep5, hits give low values 0.981 | S. cerevisiae deletion strains, locus YMR307W, strain GAS1, hits give low values 1.22 | S. cerevisiae deletion strains, locus YNL067W, strain RPL9B, hits give low values 0.971 | S. cerevisiae deletion strains, locus YNL071W, strain lat1, hits give low values 1.01 | S. cerevisiae deletion strains, locus YNL183C, strain NPR1, hits give low values 0.95 | S. cerevisiae deletion strains, locus YNL209W, strain ssb2, hits give low values 0.994 | S. cerevisiae deletion strains, locus YNL233W, strain BNI4, hits give low values 1.01 | S. cerevisiae deletion strains, locus YNL248C, strain rpa49, hits give low values 1 | S. cerevisiae deletion strains, locus YNL250W, strain rad50, hits give low values 0.937 | S. cerevisiae deletion strains, locus YNL271C, strain bni1, hits give low values 0.984 | S. cerevisiae deletion strains, locus YNL298W, strain CLA4, hits give low values 1.01 | S. cerevisiae deletion strains, locus YNL307C, strain MCK1, hits give low values 0.977 | S. cerevisiae deletion strains, locus YNL322C, strain KRE1 (second series), hits give low values 1.01 | S. cerevisiae deletion strains, locus YNL322C, strain KRE1, hits give low values 1.01 | S. cerevisiae deletion strains, locus YNR049C, strain mso1, hits give low values 1.01 | S. cerevisiae deletion strains, locus YNR052C, strain pop2, hits give low values 0.991 | S. cerevisiae deletion strains, locus YOL006C, strain TOP1, hits give low values 1.03 | S. cerevisiae deletion strains, locus YOL012C, strain htz1 1.18 | S. cerevisiae deletion strains, locus YOL147C, strain pex11, hits give low values 0.998 | S. cerevisiae deletion strains, locus YOR001W, strain rrp6, hits give low values 1.04 | S. cerevisiae deletion strains, locus YOR061W, strain CKA2, hits give low values 0.998 | S. cerevisiae deletion strains, locus YOR069W, strain VPS5, hits give low values 0.999 | S. cerevisiae deletion strains, locus YOR070C, strain gyp1, hits give low values 1 | S. cerevisiae deletion strains, locus YOR080W, strain dia2, hits give low values 1.01 | S. cerevisiae deletion strains, locus YOR083W, strain WHI5, hits give low values 1.01 | S. cerevisiae deletion strains, locus YOR106W, strain vam3, hits give low values 1.03 | S. cerevisiae deletion strains, locus YOR136W, strain idh2, hits give low values 0.985 | S. cerevisiae deletion strains, locus YOR144C, strain elg1, hits give low values 1.01 | S. cerevisiae deletion strains, locus YOR184W, strain ser1, hits give low values 1 | S. cerevisiae deletion strains, locus YOR231W, strain MKK1, hits give low values 0.992 | S. cerevisiae deletion strains, locus YOR265W, strain rbl2, hits give low values 1.02 | S. cerevisiae deletion strains, locus YOR270C, strain vph1, hits give low values 1.08 | S. cerevisiae deletion strains, locus YOR290C, strain snf2, hits give low values 0.99 | S. cerevisiae deletion strains, locus YOR316C, strain cot1, hits give low values 0.989 | S. cerevisiae deletion strains, locus YPL051W, strain arl3, hits give low values 1.01 | S. cerevisiae deletion strains, locus YPL078C, strain atp4, hits give low values 1.03 | S. cerevisiae deletion strains, locus YPL106C, strain sse1, hits give low values 1.01 | S. cerevisiae deletion strains, locus YPL240C, strain hsp82, hits give low values 1.01 | S. cerevisiae deletion strains, locus YPL256C, strain CLN2, hits give low values 0.98 | S. cerevisiae deletion strains, locus YPR119W, strain clb2, hits give low values 0.978 | S. cerevisiae deletion strains, locus YPR141C, strain kar3, hits give low values 0.976 | S. cerevisiae deletion strains, locus YPR163C, strain tif3, hits give low values 0.991 | S. cerevisiae deletion strains, locus YPR167C, strain met16, hits give low values 0.987 | S. cerevisiae deletion strains, strain wtn01, hits give low values 0.992 | S. cerevisiae strains, strain wild type, hits give low values 1.01
